From PubChem BioAssay (NCI)
This is part of a sample that, as a whole, favours compounds with a hit. Of some 83,000 tested, about 20% had one in any assay.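 The endpoint reported here, percent growth, reads 100 for growth as untreated, 0 for no net growth and -100 for all cells dead.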 Values without a mark were called inactive. Active and inactive are the calls of the source. How the source made its calls: active means growth percent below 10; inactive means the rest.

These molecules were tested on ACHN renal (assay: NCI-60 one-dose screen, 48 h (100 = growth as untreated, 0 = no growth, -100 = all killed)). Conditions: 10 µM unless noted.

Row | SMILES | growth
1 | CN1CCN(Cc2ccc(NC(=O)c3cncc(C#Cc4cnc5ccc(N6CCN(C)CC6)nn45)c3)cc2C(F)(F)F)CC1 | -98.1% (active)
2 | O=C(O)c1cn(C2CC2)c2cc(N3CCN(C(=O)CN4C(=O)CSC4=O)CC3)c(F)cc2c1=O | 93.7%
3 | NC/C(=C/F)COc1ccc2nc(NCc3cccnc3)oc2c1 | 100%
4 | C=C(C)[C@@H]1CC[C@]2(C(=O)NCCCCCN(CCC#N)CCC#N)CC[C@]3(C)[C@H](CC[C@@H]4[C@@]5(C)CCC(=O)C(C)(C)[C@@H]5CC[C@]43C)[C@@H]12 | 98.7%
5 | CCCCNNC(=O)c1ccc(-c2cccc(F)c2F)cc1 | 22.4%
6 | C#Cc1ccc(C(=O)NCc2ccc(/C=C/C(=O)c3nccn3C)cc2)cc1 | 21.6%
7 | COc1ccc(/C(N)=N/C(N)=N/c2nc3ccccc3s2)cc1 | 80.8%
8 | O=C(CN1CCN(c2cc(=O)[nH]c3ccc(F)cc23)CC1)Nc1ccc(Cl)cc1 | 57%
9 | Cc1ccc(-n2cc(/C=C/C(=O)c3ccc(O)cc3)c(-c3ccc(S(C)(=O)=O)cc3)n2)cc1 | 67.7%
10 | O=S(=O)(NCCCNc1nccc(-c2[nH]c(-c3ccccc3)nc2-c2ccc(Cl)c(O)c2)n1)c1cccc(F)c1 | 57.2%
11 | Cc1cc(-c2ccc(Cl)cc2)n(Cc2nnc(SCC(=O)Nc3ccc(S(N)(=O)=O)cc3)n2C2CCCCC2)n1 | 104%
12 | Oc1cccc2ccc(-c3nnc(SCc4ccc(O)c5ncccc45)n3-c3ccccc3)nc12 | 7.49% (active)
13 | Cc1ccc(-c2nn(-c3ccccc3)cc2/C=C/C(=O)c2ccc(NC(=O)CCCCCCC(=O)NO)cc2)cc1 | 87.9%
14 | CC(C)(C)c1ccc(C(=O)Nc2sc3c(c2C(N)=O)CCC(O)C3)cc1 (stereo not drawn) | 25.4%
15 | O=C(Nc1ccc2c(ccn2Cc2ccccn2)c1)c1ccnnc1 | 97.3%
16 | CC(C)(C)c1ccc(C(=O)Nc2sc3c(c2C(N)=O)CC/C(=N\O)C3)cc1 | 12.2%
17 | NC(N)=Nc1ccc(Oc2cccc(Nc3ccc(Cl)cc3)c2)cn1 | 30.9%
18 | CCc1cccc(NC(=O)CNc2cc(S(=O)(=O)N(C)C)cc(C)c2C)c1 | 91.3%
19 | COc1ccc(N2C(=O)c3cc(Cl)ccc3NC2SCc2ccccc2)cc1 (stereo not drawn) | 101%

Row | SMILES | growth
20 | O=C(CN1CCN(c2cc(=O)n(-c3ccccc3)c3ccccc23)CC1)Nc1nc(-c2ccc(Cl)cc2)cs1 | 55.1%
21 | COc1ccc(C2c3sc4c(C)cccc4c3Oc3nc(CC(=O)Nc4ccccc4)[nH]c(=O)c32)cc1 (stereo not drawn) | 92.9%
22 | O=C(/C=C/c1ccc(F)cc1)c1ccc(O)cc1 | 102%
23 | Cn1ccnc1C(=O)/C=C/c1ccc(NC(=O)c2c(F)c(F)c(F)c(F)c2F)cc1 | 101%
24 | Nc1cc(-c2c[nH]c3ccc(Br)cc23)nc2cc(-c3c[nH]c4ccc(Br)cc34)nn12 | 7.87% (active)
25 | C#CCC#CCN1CCC[C@H]1C(=O)NCC(=O)OC | 101%
26 | COc1cc(/C=C/C(=O)c2ccc(NC(=O)CSc3nnc(-c4ccc(-c5nc6ccc(Cl)cc6[nH]5)cc4)o3)cc2)cc(OC)c1OC | 96.7%
27 | Oc1cccc2ccc(-c3nnc(SCc4ccc(O)c5ncccc45)o3)nc12 | 7.94% (active)
28 | NS(=O)(=O)c1ccc(Nc2nc(SCc3ccccc3)nc3ccccc23)cc1 | 62%
29 | O=C1[C@@H]2Cc3c([nH]c4ccccc34)[C@H](c3c(Cl)cccc3Cl)N2C(=O)CN1C1CCN(CC2CCCCC2)CC1 | 51.3%
30 | NS(=O)(=O)c1ccc(Nc2nc(N/N=C/c3c[nH]c4ccccc34)nc(Nc3ccccc3)n2)cc1 | 81.2%
31 | N#Cc1c(-c2cccs2)cc(-c2cnccn2)nc1SCC(=O)Nc1ccc(Br)cc1 | 64.5%
32 | COc1ccc(Cn2cc3c(c2-c2cc(OC)c(OC)c(OC)c2)CCc2c(CN4CCOCC4)noc2-3)cc1 | 43.4%
33 | C=CCn1c(SCC(=O)Nc2ccc(C(=O)/C=C/c3ccc(C)cc3)cc2)nnc1-c1c[nH]c2ccccc12 | 83.4%
34 | COc1ccccc1C(=O)Nc1cccc2c1C(=O)C(=O)C=C2 | 101%
35 | COc1cc(-c2nn(C(C)(C)C)cc2-c2ccnc(NCCCNS(=O)(=O)c3ccc(Cl)cc3)n2)ccc1Cl | 64.1%
36 | CCc1cccc2c3c(sc12)C(c1ccc(Cl)cc1)C(C#N)=C(/N=C/c1ccc(Cl)cc1)O3 (stereo not drawn) | 41.7%
37 | C=C(C=O)[C@@H]1CC[C@]2(COC(C)=O)CC[C@]3(C)C(CC[C@@H]4[C@@]5(C)CC[C@H](OC(C)=O)C(C)(C)[C@@H]5CC[C@]43C)[C@@H]12 (stereo partly drawn) | -54.3% (active)
38 | COc1ccccc1N1CCN(C2=CC(=O)C(C)=C(C)C2=O)CC1 | 110%
